Assay outcomes as filed in PubChem.
Shiga toxin inh – Shiga toxin inhibition | Vero cells, Shiga toxin protein synthesis inhibition reporter | inhibition, % at 38.7 µM | 290,000 tested, 9.2% active | AID 2315; in the data active = inhibition mostly above about 28%, no sharp cut-off; inactive = mostly below about 43%; also: 0% is about no effect
Pf growth 48h – inhibits P. falciparum growth in the first generation, 48 h | P. falciparum luciferase growth in erythrocytes, 48 h | Potency, µM (highest dose often 28.7 µM), for inactives: top-dose activity change, negative = inhibition, most hits filed as inhibitors | 310,000 tested, 5.9% active | AID 504832; also: potency is read from the fitted curve at half-maximal effect; % is scaled to controls: 0 for no effect and ±100 for the full control effect
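Read-out is firefly luciferase luminescence from an integrated reporter in P. falciparum, so falling signal marks reduced parasite growth. Infected erythrocytes were at 2% hematocrit and 0.1% parasitemia (final) in Albumax-supplemented RPMI 1640.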
Pf growth 96h – P. falciparum growth inhibition at 96 hours; P. falciparum luciferase reporter growth, 96 h; Potency, µM (titrated, usually from 28.7 µM), inactives show top-dose activity change, negative = inhibition, usual class: inhibitors; 320,000 tested, 6.9% active; also: potency is read from the fitted curve at half-maximal effect; % is scaled to controls: 0 for no effect and ±100 for the full control effect
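Two-generation exposure (96 h) targets delayed-death phenotype. Reporter parasites carrying integrated firefly luciferase, in red cells at 2% hematocrit and 0.05% parasitemia final, kept at 37 C, 5% CO2; luminescence loss indicates inhibition.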
HCV inh – inhibitors of hepatitis C virus infection; Huh7.5.1 HCVcc-Cre infection, luciferase reporter, 44 h; Potency, µM (doses to about 41.8 µM), for inactives: top-dose activity change, negative = inhibition, most hits filed as inhibitors; 340,000 tested, 3.4% active; also: potency is read from the fitted curve at half-maximal effect; % is scaled to controls: 0 for no effect and ±100 for the full control effect
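HCVcc-Cre virus at an moi near 0.5 was added right after compound to cells cultured 4 h from seeding (1,000 cells/well). Luciferase activity was determined 44 h later, 15 min after substrate addition at RT.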
Cycloheximide cs – counter-screen hit for Shiga toxin inhibitors, cycloheximide. cell reporter, cycloheximide protein synthesis inhibition counterscreen. max response, %. 300,000 tested, 12% active. AID 2314; in the data active = max response mostly above about 13%, no sharp cut-off; inactive = mostly below about 14%; also: read at 38.3 µM for the half of the compounds with a filed dose; 0% is about no effect
AMA1 RON2 block – disrupts binding of P. falciparum AMA1 to RON2 | AlphaScreen AMA1-biotinylated RON2 peptide binding | Potency, µM (doses to about 58.2 µM), for the others: at the top dose activity change, negative = inhibition, most hits filed as inhibitors | 360,000 tested, 0.2% active;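 also: potency is read from the fitted curve at half-maximal effect; 0% = vehicle wells and -100% = peptide control; nearly all actives have a fitted effect of over 45% in size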
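AMA1 (3D7) with his tag at 25 nM final met compounds first, then biotinylated RON2 peptide at 25 nM; detection used donor plus acceptor beads, 10 µg/mL apiece, read by AlphaScreen after 30 min at room temperature.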
An asterisk follows results filed as active. Compounds with a hit are over-represented: about 21% of the library has one in this group of screens. Unless noted, calls follow the shape of the dose curve; as a rule, active = well fitted curve in the direction sought with a large enough effect; inconclusive = small, poorly fitted or top-dose-only effect, or another doubt; inactive = no such curve, though single readings can be large; an effect the other way counts as inactive or inconclusive.

How did Cc1cc(C)nc(Nc2nc(C(N)Cc3ccccc3)cs2)n1 (stereo not given) do in these assays?
AMA1 RON2 block: 47%

Results for COc1cc(/C=N/NC(=O)c2cccnc2)ccc1OC(=O)c1ccco1 ?
Shiga toxin inh: 13; Pf growth 48h: -1%; Pf growth 96h: 54%; HCV inh: 10%; Cycloheximide cs: -1; AMA1 RON2 block: 0%

How did N#CCCN(CCCN1CCOCC1)CN1C(=O)c2ccccc2C1=O do in these assays?
AMA1 RON2 block: 21%

Results for CCOc1cc2c(cc1OCC)-n1cccc1C(c1ccc(OC)cc1)NC2 (stereo not given) ?
Shiga toxin inh: -8; Pf growth 48h: inconclusive; Pf growth 96h: inconclusive; HCV inh: -29%; Cycloheximide cs: -5; AMA1 RON2 block: -22%

What do the screens show for `CCOc1ccccc1CNC(=O)CCC(=O)N1Cc2ccccc2Oc2ncccc21`?
Shiga toxin inh: -10; Pf growth 48h: -15%; Pf growth 96h: 9.3µM*; HCV inh: -7%; Cycloheximide cs: -9; AMA1 RON2 block: 10%

Results for Cc1csc(=O)n1CCC(=O)OCC(=O)NNC(=O)c1ccccc1 ?
Pf growth 48h: -25%; Pf growth 96h: 20%; HCV inh: 17%; AMA1 RON2 block: 113%

Results for O=C(Oc1ccc2c3c(c(=O)oc2c1)CCCC3)c1cccs1 ?
Shiga toxin inh: -11; Pf growth 48h: 20%; Pf growth 96h: 52%; HCV inh: 0%; Cycloheximide cs: -2; AMA1 RON2 block: -1%

What do the screens show for `CC(C)(C)S(=O)(=O)c1cnc(-c2ccccn2)nc1N`?
Shiga toxin inh: 25; Pf growth 48h: 8%; Pf growth 96h: inconclusive; HCV inh: 13%; Cycloheximide cs: 8; AMA1 RON2 block: 85%

What do the screens show for `CCC(C(=O)O)n1c2ccccc2c2cn[nH]c(=O)c21` (stereo not given)?
Shiga toxin inh: 15; Pf growth 48h: 6%; Pf growth 96h: 14%; HCV inh: 12%; Cycloheximide cs: -2; AMA1 RON2 block: 7%

How did O=C(N/N=C/c1sc(N2CCOCC2)nc1-c1ccccc1)c1cccc(S(=O)(=O)N2CCOCC2)c1 do in these assays?
Shiga toxin inh: 14; Pf growth 48h: 1.9µM*; Pf growth 96h: 2.1µM*; HCV inh: inconclusive; Cycloheximide cs: 0; AMA1 RON2 block: 25%

What do the screens show for `Cc1cccc(CSc2ccc(-c3ccco3)nn2)c1`?
Shiga toxin inh: 20; Pf growth 48h: 104%; Pf growth 96h: -14%; HCV inh: -14%; Cycloheximide cs: 17*; AMA1 RON2 block: 2%

What do the screens show for `O=C(CN1CCCCCC1)Nc1ccccc1C(=O)Nc1ccccc1`?
Pf growth 48h: inconclusive; Pf growth 96h: -6%; HCV inh: inconclusive; AMA1 RON2 block: 2%

What do the screens show for `Cc1ccc(OCc2cc(C(=O)N3CCN(C)C[C@@H]3c3ccccc3)no2)cc1C`?
Shiga toxin inh: 123*; Pf growth 48h: inconclusive; Pf growth 96h: inconclusive; Cycloheximide cs: 75*; AMA1 RON2 block: -19%

What do the screens show for `O=C(Nc1nnc([C@@H]2C[C@H](O)[C@@H](CO)O2)s1)c1cccc(OC(F)(F)F)c1`?
AMA1 RON2 block: 3%

How did CCCCNC(=O)N1CCCN(c2ccc(C#N)cn2)CC1 do in these assays?
Shiga toxin inh: 3; Pf growth 48h: 18%; Pf growth 96h: inconclusive; HCV inh: 7%; Cycloheximide cs: 1; AMA1 RON2 block: -11%

How did c1ccc(-c2nc3nonc3nc2-c2ccccc2)cc1 do in these assays?
Shiga toxin inh: 25; Pf growth 48h: 12µM*; Pf growth 96h: 20%; HCV inh: inconclusive; Cycloheximide cs: 1; AMA1 RON2 block: inconclusive

How did Cc1cnc(C(=O)NNC(=O)c2ccc(Br)cc2)cn1 do in these assays?
Pf growth 48h: 12µM*; Pf growth 96h: inconclusive; HCV inh: inconclusive; AMA1 RON2 block: 95%

How did CCOc1ccc(S(=O)(=O)N2CCOCC2)cc1NC(=O)CSCc1ccc(C)cc1 do in these assays?
Pf growth 48h: 9.3µM*; Pf growth 96h: inconclusive; HCV inh: inconclusive; AMA1 RON2 block: -4%

How did Cc1cc(Cl)ccc1Oc1ncnc2oc(-c3ccccc3)cc12 do in these assays?
Shiga toxin inh: 13; Pf growth 48h: -18%; Pf growth 96h: 11%; HCV inh: 14%; Cycloheximide cs: 2; AMA1 RON2 block: -1%

How did c1csc(CCNc2ncnc3sc4c(c23)CCC4)c1 do in these assays?
Shiga toxin inh: -18; Pf growth 96h: inconclusive; HCV inh: 7.9µM*; Cycloheximide cs: -2; AMA1 RON2 block: 4%

How did Cc1cc(C)n(-c2ccc(N3CCOCC3)nn2)n1 do in these assays?
Shiga toxin inh: 57*; Pf growth 48h: 72%; Pf growth 96h: 39%; HCV inh: 5%; Cycloheximide cs: 33*; AMA1 RON2 block: 1%

What do the screens show for `NS(=O)(=O)c1cccc(NC(=O)COC(=O)Cn2cc(C(F)(F)F)ccc2=O)c1`?
Pf growth 48h: -22%; Pf growth 96h: -18%; HCV inh: 12%; AMA1 RON2 block: -6%

What do the screens show for `O=C(OCC(=O)N1CCCc2ccccc21)c1ccccc1OC(F)F`?
HCV inh: -12%; AMA1 RON2 block: -22%

What do the screens show for `Cc1ccccc1C(=O)N/N=C/c1cccc2ccccc12`?
Shiga toxin inh: 46*; Pf growth 48h: inconclusive; Pf growth 96h: inconclusive; HCV inh: -29%; Cycloheximide cs: 16*; AMA1 RON2 block: 5%

Results for CCN(CC)c1ccc(NC(=O)c2ccc(Br)o2)cc1 ?
Shiga toxin inh: 41; Pf growth 48h: -13%; Pf growth 96h: 10µM*; HCV inh: -23%; Cycloheximide cs: 43*; AMA1 RON2 block: inconclusive

How did CCOc1cc2c(cc1OCC)-n1cccc1C(c1ccc(C(C)C)cc1)NC2 (stereo not given) do in these assays?
Shiga toxin inh: -15; Pf growth 48h: 8.3µM*; Pf growth 96h: inconclusive; HCV inh: inconclusive; Cycloheximide cs: -7; AMA1 RON2 block: inconclusive

Results for O=C(CNC(=O)C1CCCC1)Nc1ccccc1Br ?
Pf growth 48h: inconclusive; Pf growth 96h: -24%; HCV inh: 25%; AMA1 RON2 block: -15%

How did CCCCn1nnnc1C1(C)CCC(=O)N1Cc1ccc(OC)cc1 (stereo not given) do in these assays?
AMA1 RON2 block: -4%

How did NC(=S)N1CCCc2ccccc21 do in these assays?
Shiga toxin inh: 12; Pf growth 48h: inconclusive; Pf growth 96h: inconclusive; HCV inh: 18%; Cycloheximide cs: 9; AMA1 RON2 block: -12%
